Data from PubChem BioAssay (Tox21).
Results filed as inconclusive are left out. Calls of active or inactive are those of the source. Unless noted, calls follow the shape of the dose curve; as a rule, active = well fitted curve in the direction sought with a large enough effect in the repeat runs; inconclusive = weak or mixed curves; inactive = no such curve, though single readings can be large; an effect the other way counts as inactive or inconclusive.

Columns and labels:
[1] = qHTS assay for small molecule agonists of the p53 signaling pathway (AID 651631; calls by dose curve; also: nearly all actives have a fitted effect of over 15% in size)
Procedure, shortened: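 HCT-116 cells carrying a stable p53 response element–beta-lactamase reporter were plated, rested 5 h at 37 °C, then exposed to compound in DMSO for 16 h at 37 °C; reporter activity was read as FRET substrate fluorescence after 2 h at room temperature.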

[2] = qHTS assay for small molecules that induce genotoxicity in human embryonic kidney cells expressing luciferase-tagged ATAD5 (AID 651632); also: nearly all actives have a fitted effect of over 15% in size
Procedure, shortened: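 Concentration-response screen for ATAD5 upregulation in HEK293T luciferase reporter cells; 16 hr treatment at 37C, then luminescence after 30 min with Amplite at room temperature.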

[3] = qHTS assay for small molecule agonists of the p53 signaling pathway - cell viability (AID 651633; calls by dose curve; also: series mostly up to about 83 µM; nearly all actives have a fitted effect of over 30% in size)
Procedure, shortened: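 p53RE-bla cells, seeded at 4,000 per well and rested 5 h at 37 C/5% CO2, received compounds in DMSO for 16 h at 37 C. CellTiter-Glo was then added, and luminescence was read after 30 min at room temperature to gauge cytotoxicity.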

[4] = qHTS assay for small molecules that induce genotoxicity in human embryonic kidney cells expressing luciferase-tagged ATAD5 - cell viability (AID 651634; calls by dose curve; also: nearly all actives have a fitted effect of over 25% in size)
Procedure, shortened: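 15.5 hr compound or vehicle exposure of HEK293T cells expressing luciferase-tagged ATAD5 at 37C; live-cell protease activity is read by fluorescence after 30 min of CellTiter-Fluor.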

[5] = qHTS assay for small molecule disruptors of the mitochondrial membrane potential - cell viability (AID 720634; calls by dose curve;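 also: human HepG2 liver cancer cells; series mostly up to about 83 µM; nearly all actives have a fitted effect of over 20% in size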)
Procedure, shortened: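 In this qHTS format, HepG2 cells plated overnight were pinned with compound, incubated 1 hr, and assayed for ATP luminescence with CellTiter-Glo after m-MPI dye addition.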

[6] = qHTS assay for small molecule disruptors of the mitochondrial membrane potential (AID 720635); also: potency is read from the fitted curve at half-maximal effect
Procedure, shortened: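 HepG2 cells (2,000/well) attached overnight at 37C, then took compound for 1 hr at 37C, 5% CO2. Mito-MPS dye was added for 30 min; fluorescence was read at 490/535 nm (monomers) and 540/590 nm (aggregates).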

[7] = qHTS assay to test for compound auto fluorescence at 590 nm (red) in HepG2 cells (AID 720674)
Procedure, shortened: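 Intrinsic compound fluorescence in the red window (Ex/Em 540/590 nm) is measured in attached HepG2 cells exposed for 1 hr, DMSO vehicle as baseline, benchmarked to Rose Bengal sodium.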

[8] = qHTS assay to test for compound auto fluorescence at 535 nm (green) in HepG2 cells (AID 720675)
[9] = qHTS assay to test for compound auto fluorescence at 460 nm (blue) in HEK293 cells (AID 720678)
Procedure, shortened: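 Blue-channel (Ex/Em 405/460 nm) intensity measured in HEK293 cultures after overnight compound exposure at 37C; signal expressed relative to triamterene. Cells plated 2,000 per well in 10% dialyzed FBS medium and allowed 4-5 hr to attach.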

[10] = qHTS assay to test for compound auto fluorescence at 590 nm (red) in HEK293 cells (AID 720679)
Procedure, shortened: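 Red-channel autofluorescence (Ex/Em 540/590 nm; Rose Bengal sodium reference) was measured after overnight 37C, 5% CO2 exposure of attached HEK293 cells, 2,000 per well in medium with 10% dialyzed FBS.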

[11] = qHTS assay to test for compound auto fluorescence at 535 nm (green) in HEK293 cells (AID 720680)
[12] = qHTS assay to test for compound auto fluorescence at 460 nm (blue) in HEK293 cell free culture (AID 720681)
Procedure, shortened: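 Test compounds were pinned into cell-free culture medium (DMEM with 10% FBS) and fluorescence was read directly at Ex/Em 405/460 nm. Signals were expressed as fluorescence equivalents of triamterene, with DMSO vehicle as control.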

[13] = qHTS assay to test for compound auto fluorescence at 535 nm (green) in HEK293 cell free culture (AID 720682)
Procedure, shortened: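 Read-out: 485/535 nm fluorescence intensity, calibrated against fluorescein. Medium only (DMEM + 10% FBS, no cells); test compound or DMSO vehicle added by pintool before plate reading.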

[14] = qHTS assay to test for compound auto fluorescence at 590 nm (red) in HEK293 cell free culture (AID 720683)
Procedure, shortened: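 Tox21 10K library compounds were pinned into cell-free DMEM with 10% FBS and fluorescence was read at excitation 540 nm. Activity is expressed as Rose Bengal sodium equivalency.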

[15] = qHTS assay to test for compound auto fluorescence at 590 nm (red) in HepG2 cell free culture (AID 720684)
Procedure, shortened: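 Readout: intrinsic compound fluorescence at 590 nm emission after 540 nm excitation, scaled to Rose Bengal sodium. Matrix was cell-free MEM with 10% FBS; DMSO vehicle wells served as control.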

[16] = qHTS assay to test for compound auto fluorescence at 460 nm (blue) in HepG2 cell free culture (AID 720685)
Procedure, shortened: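 Cell-free plates of MEM plus 10% FBS received 23 nL compound or DMSO vehicle; blue-channel (405/460 nm) intensity scored against triamterene as reference fluorophore.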

[17] = qHTS assay to test for compound auto fluorescence at 460 nm (blue) in HepG2 cells (AID 720687)
Procedure, shortened: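 Cells (2,000/well in MEM with 10% FBS) attached overnight at 37 C, then were exposed to compound or DMSO for 1 hr at 37 C, 5% CO2. Fluorescence read at Ex/Em 405/460 nm, expressed as triamterene-equivalent signal.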

[18] = biological target: Glucocorticoid receptor (Homo sapiens) (UniProt P04150); experiment: qHTS assay to identify small molecule agonists of the glucocorticoid receptor (GR) signaling pathway (AID 720691; active = well fitted activation curve with a large enough effect in the signal ratio in the repeat runs, not every such curve was filed as active; the % refers to the signal ratio)
Procedure, shortened: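 Measures GR pathway activation through a GRE-beta-lactamase reporter stably integrated in HeLa cells, with 18 h compound treatment at 37 C and fluorescence detection using a FRET substrate.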

[19] = biological target: Glucocorticoid receptor (Homo sapiens) (UniProt P04150); experiment: qHTS assay to identify small molecule antagonists of the glucocorticoid receptor (GR) signaling pathway (AID 720692; active = well fitted inhibition curve with a large enough effect in the signal ratio in the repeat runs, not every such curve was filed as active; the % refers to the signal ratio)
Procedure, shortened: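 Tox21 10K library screened in concentration-response for blockade of dexamethasone (5 nM final)-induced GRE-bla reporter activity in HeLa cells; 18 h treatment, fluorescence read.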

[20] = qHTS assay to test for compound auto fluorescence at 535 nm (green) in HepG2 cell free culture (AID 720686)

Measured: Potency

Sequence of Glucocorticoid receptor (Homo sapiens) (P04150 whole entry, looked up): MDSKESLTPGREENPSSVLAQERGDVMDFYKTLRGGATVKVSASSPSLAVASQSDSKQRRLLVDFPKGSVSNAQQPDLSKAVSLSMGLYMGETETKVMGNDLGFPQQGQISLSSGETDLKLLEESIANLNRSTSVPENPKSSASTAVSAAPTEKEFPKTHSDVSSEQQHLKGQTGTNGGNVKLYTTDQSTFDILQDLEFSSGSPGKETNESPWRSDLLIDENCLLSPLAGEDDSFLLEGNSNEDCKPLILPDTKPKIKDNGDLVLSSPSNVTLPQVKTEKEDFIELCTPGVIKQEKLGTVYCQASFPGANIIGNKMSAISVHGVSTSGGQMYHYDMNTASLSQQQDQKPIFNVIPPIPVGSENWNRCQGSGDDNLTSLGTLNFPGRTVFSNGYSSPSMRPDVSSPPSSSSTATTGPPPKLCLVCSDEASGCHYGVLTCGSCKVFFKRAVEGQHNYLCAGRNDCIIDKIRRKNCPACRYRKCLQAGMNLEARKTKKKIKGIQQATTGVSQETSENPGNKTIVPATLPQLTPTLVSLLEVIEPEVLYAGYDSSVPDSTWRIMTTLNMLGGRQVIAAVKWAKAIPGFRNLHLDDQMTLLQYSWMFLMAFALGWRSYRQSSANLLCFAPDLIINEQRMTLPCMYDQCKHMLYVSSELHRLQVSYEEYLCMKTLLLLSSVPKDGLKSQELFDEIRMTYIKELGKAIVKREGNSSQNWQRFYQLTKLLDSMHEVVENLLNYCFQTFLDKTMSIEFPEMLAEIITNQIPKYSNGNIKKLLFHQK

CCCCCc1ccc(Cl)cc1
inactive: [1] | [2] | [3] | [4] | [5] | [6] | [7] | [8] | [9] | [10] | [11] | [12] | [13] | [14] | [15] | [16] | [17] | [18] | [19]

CC(C)CCOC(=O)/C=C/c1ccccc1
inactive: [1] | [2] | [3] | [4] | [5] | [6] | [7] | [8] | [9] | [10] | [11] | [12] | [13] | [14] | [15] | [20] | [17] | [18] | [19]

C[Si](Cl)(c1ccccc1)c1ccccc1
active: [6] 26.6 µM
inactive: [1] | [2] | [3] | [4] | [5] | [7] | [8] | [10] | [11] | [12] | [13] | [14] | [16] | [17] | [18]

C=CCn1c(=O)n(CC=C)c(=O)n(CC=C)c1=O
inactive: [1] | [2] | [3] | [4] | [5] | [6] | [7] | [8] | [9] | [10] | [11] | [12] | [13] | [14] | [15] | [16] | [20] | [17] | [18]

CC(C)OC(=O)C(O)(CC(=O)O)CC(=O)O
inactive: [1] | [2] | [3] | [4] | [5] | [6] | [7] | [8] | [9] | [10] | [11] | [12] | [13] | [14] | [16] | [20] | [17]

O=c1c(O)c(-c2ccc(O)cc2O)oc2cc(O)cc(O)c12
inactive: [1] | [2] | [3] | [4] | [5] | [7] | [9] | [10] | [11] | [12] | [13] | [14] | [15] | [20] | [17] | [18] | [19]
active: [6] 22.9 µM

CCCCOC(=O)CC
inactive: [1] | [2] | [3] | [4] | [5] | [6] | [7] | [8] | [9] | [10] | [11] | [12] | [13] | [15] | [20] | [17] | [18] | [19]

Cc1nc(-c2ccc(Cl)cc2)oc1COC(C)(C)C(=O)O
inactive: [1] | [2] | [3] | [4] | [5] | [6] | [7] | [8] | [9] | [10] | [11] | [12] | [13] | [14] | [16] | [17] | [18] | [19]

CCC(=O)C(=O)CC
inactive: [1] | [2] | [3] | [4] | [5] | [7] | [8] | [9] | [10] | [11] | [12] | [13] | [15] | [16] | [17]

FC(F)(F)c1cccc(Cl)c1
inactive: [1] | [2] | [3] | [4] | [5] | [7] | [8] | [9] | [10] | [11] | [12] | [13] | [14] | [16] | [20] | [17] | [18] | [19]

OC12N=C(c3ccccc3)SC1Cc1cc(Cl)ccc12 (stereo unspecified)
inactive: [1] | [2] | [3] | [4] | [7] | [8] | [9] | [10] | [11] | [12] | [13] | [14] | [16] | [20] | [17]
active: [6] 17.2 µM

C1CCC(SSC2CCCCC2)CC1
inactive: [1] | [2] | [3] | [4] | [5] | [7] | [8] | [9] | [10] | [11] | [12] | [13] | [14] | [15] | [20] | [17] | [18] | [19]

CCN(CCN)c1cccc(C)c1
inactive: [1] | [2] | [3] | [4] | [5] | [7] | [8] | [9] | [10] | [11] | [12] | [13] | [14] | [15] | [20] | [17]

CN1CCCCC1CCN1c2ccccc2Sc2ccc(S(C)=O)cc21 (stereo unspecified)
inactive: [1] | [2] | [3] | [4] | [5] | [7] | [8] | [9] | [10] | [11] | [12] | [13] | [14] | [15] | [16] | [20] | [17] | [18] | [19]
